Data as given in paper PMC7819943, “Rice protein-binding microarrays: a tool to detect cis-acting elements near promoter regions in rice”.
The full ranking holds about 68,000 sequences; the median of “fluorescence intensity (a.u.)” is about 9,100, and the highest 2% start at about 16,000. The full list was thinned out, with the highest values kept by preference.

Target: OsWRKY34 (Oryza sativa, UniProt Q0JBA9 1-250)
Assay: protein-binding microarray (RPBM); PBS, 2% BSA, 51.3 ng/ul salmon testes DNA, 50 uM zinc acetate, 200 nM TF, 25 C, 1 h; high values mean tight binding
Conditions: protein: recombinant; tags: N-terminal polyhistidine and DsRed monomer fusion (pET32a); label: CyDye5-dUTP incorporated in the synthesized complementary strand; 3' TTTTT single-stranded linker to array surface; dsDNA, one strand shown
How it was run: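 The binding signal is fluorescence intensity per array feature (arbitrary units). Readings came from an Axon 4000B scanner after a washed, 2% BSA-blocked, double-stranded custom Agilent array had been incubated for 1 h at 25 °C with 200 nM protein and 50 µM zinc acetate. The protein was a Ni–NTA-purified transcription factor fused N-terminally to polyhistidine and DsRed, expressed in E. coli BL21-CodonPlus.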

Chain of OsWRKY34 (Q0JBA9 entry or part of it): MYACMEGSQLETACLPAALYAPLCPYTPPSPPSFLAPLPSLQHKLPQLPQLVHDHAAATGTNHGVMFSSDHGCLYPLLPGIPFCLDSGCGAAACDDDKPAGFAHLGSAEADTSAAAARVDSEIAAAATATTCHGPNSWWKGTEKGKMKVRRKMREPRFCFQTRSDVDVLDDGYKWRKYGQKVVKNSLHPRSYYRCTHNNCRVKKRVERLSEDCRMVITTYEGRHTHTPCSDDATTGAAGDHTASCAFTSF

| Sequence | binding signal |
| --- | --- |
| CCCCAAAATACTCGACGCTGAACTTTCCCATCAGCTAGTACGGAGTCACCTAGTGCAG | 8280 fluorescence intensity (a.u.) |
| GTCACCTTTTCTTTTATCAACATTCATTTGTTTTATTACTCGGAGTCACCTAGTGCAG | 8270 fluorescence intensity (a.u.) |
| TTCGTTAAATTATTTTTCTTTTTCGTTTTTTTTTTTTGTTCGGAGTCACCTAGTGCAG | 8930 fluorescence intensity (a.u.) |
| ACGGTGGCGGGGATGTGGAGGGAGGTGCAGGGGTGCGGGGCGGAGTCACCTAGTGCAG | 22600 fluorescence intensity (a.u.) |
| AATGTATTTGTCTTATGTTAAATATATTACTACTCTTTTTCGGAGTCACCTAGTGCAG | 8080 fluorescence intensity (a.u.) |
| CCTTCGTCGACCCTCCGCCGCCGCCGCCGCCGCCGCCGACCGGAGTCACCTAGTGCAG | 8660 fluorescence intensity (a.u.) |
| TGTGGATGGCGGGGCGAGGCGGAATGGGGCGAATGCGGCGCGGAGTCACCTAGTGCAG | 8240 fluorescence intensity (a.u.) |
| AGATCAGGTTTTCTCTTTGGTTGATTGTGTGTGGAAGATCCGGAGTCACCTAGTGCAG | 10100 fluorescence intensity (a.u.) |
| CTGCGGCGAGAGGTGGGAGGCGGGGCGGTTGTACGTGTGCCGGAGTCACCTAGTGCAG | 11000 fluorescence intensity (a.u.) |
| ATTTTATCCAACGTTTGACCATTCGTCTTATATAAAATATCGGAGTCACCTAGTGCAG | 9960 fluorescence intensity (a.u.) |
| TCCTTTCCTACATGTCGCCTTTGCCGTCGCCTCAACCACACGGAGTCACCTAGTGCAG | 14200 fluorescence intensity (a.u.) |
| CCATTATGGTGTTTCTTAGTTGTTTTTTTTGCCTTTTACTCGGAGTCACCTAGTGCAG | 8470 fluorescence intensity (a.u.) |
| TACCTCCGTTTTTTAATAGATGACGCCGTTGACTTTTTCTCGGAGTCACCTAGTGCAG | 25000 fluorescence intensity (a.u.) |
| GGATGAGGAGGAGGGTGTGGAGGAGGAGGAGGAGGAGGTGCGGAGTCACCTAGTGCAG | 11500 fluorescence intensity (a.u.) |
| CCTTGGGCTGTTTTACCATGGTTTTTGCACACGTGGATGACGGAGTCACCTAGTGCAG | 10100 fluorescence intensity (a.u.) |
| GTTGACTTTTTAGCACGTGTTTGACCGTTCGTCTTATTAACGGAGTCACCTAGTGCAG | 9780 fluorescence intensity (a.u.) |
| AAACCTCCACCACCACCGCCACCACCGCCGCGCAAAACCCCGGAGTCACCTAGTGCAG | 8700 fluorescence intensity (a.u.) |
| CAGCCACCTCCTCCTCTTCTTCCCCAACTTTCTGCTTGATCGGAGTCACCTAGTGCAG | 9300 fluorescence intensity (a.u.) |
| CCCTTGGGTTGGGTTGTGTTGCTCCCTCTGCTGCATTAATCGGAGTCACCTAGTGCAG | 18100 fluorescence intensity (a.u.) |
| ACGGCATCAAATCTCTGTTTGTACATGTGCCCCTGTTCTTCGGAGTCACCTAGTGCAG | 9440 fluorescence intensity (a.u.) |
| GGGATTTCATATATCTGGTTTTGCGGTTGGGGACGATTTTCGGAGTCACCTAGTGCAG | 12300 fluorescence intensity (a.u.) |

| Sequence | binding signal |
| --- | --- |
| CGGCTAGGGTTTGTTTTTCTTTTCTTTTTTTCCTTTTCTTCGGAGTCACCTAGTGCAG | 14300 fluorescence intensity (a.u.) |
| GGTGGGCGGAGTGGGAGGGGAGGCATCGGCGCCTCGGTGGCGGAGTCACCTAGTGCAG | 16800 fluorescence intensity (a.u.) |
| TCCATTTCCTTGTTTGGTTGGGTGGATGAGAATGGATTGACGGAGTCACCTAGTGCAG | 9010 fluorescence intensity (a.u.) |
| GATCTCCATCTCCATCTCTCTCTCTCTCTCGAGCAGAGCACGGAGTCACCTAGTGCAG | 8360 fluorescence intensity (a.u.) |
| TTAACTTTTACTCTAATTTATTCTCCTGTACCTTTTTATACGGAGTCACCTAGTGCAG | 8250 fluorescence intensity (a.u.) |
| AAACTACCATGGGACTTATATTGCTCCGGTTTTGATAGTTCGGAGTCACCTAGTGCAG | 8480 fluorescence intensity (a.u.) |
| TCTGCCTTGAAGTGGTACCGTGGGTGGGAGGGTAGTTATGCGGAGTCACCTAGTGCAG | 11500 fluorescence intensity (a.u.) |
| AGGAGGCGCTACCTTCTATTCCTCACCGGCTCACCGCTATCGGAGTCACCTAGTGCAG | 9700 fluorescence intensity (a.u.) |
| CCCGGCGGCCCGATCACCACCTGCCCGAACACCATCCTCCCGGAGTCACCTAGTGCAG | 8530 fluorescence intensity (a.u.) |
| GCCGGAGTCCATCGCCCTACATTGCCCACCAACCGCACGCCGGAGTCACCTAGTGCAG | 10200 fluorescence intensity (a.u.) |
| CATATACTCTATCCGTTTCTAAATATTTGACGCCGTTGACCGGAGTCACCTAGTGCAG | 16200 fluorescence intensity (a.u.) |
| CCTTGGCAGTGGGGCGGAGGGGCGGTGTCGGTGCTGGCGGCGGAGTCACCTAGTGCAG | 13800 fluorescence intensity (a.u.) |
| TTCGGTTGGGTGGAGGAAGCGCGGGTGAAAAAGGTGGGGACGGAGTCACCTAGTGCAG | 10600 fluorescence intensity (a.u.) |
| ATGGTCAAACATGTGAGAAAAAGTCAACGGCGTCATCTATCGGAGTCACCTAGTGCAG | 19600 fluorescence intensity (a.u.) |
| TGTTAGTATTAGGGTGCTTTTGGGTTTGGGGTTTCTGCCACGGAGTCACCTAGTGCAG | 24200 fluorescence intensity (a.u.) |
| ACCCTCCACCCGCCACCGCCACCGCCGCCTTCGCCGCCGCCGGAGTCACCTAGTGCAG | 9250 fluorescence intensity (a.u.) |
| TATCTTTTTCTTTTTGGAGGTTTCGTTTTCTCTTGGTCAACGGAGTCACCTAGTGCAG | 10400 fluorescence intensity (a.u.) |
| AACCTCAATTTTGTTTGTTTTGCCTTTTGGTTCAAATACTCGGAGTCACCTAGTGCAG | 8180 fluorescence intensity (a.u.) |
| ACTTTTTAAAACATATTTGACCGTTCTTCTTATTAAAAAACGGAGTCACCTAGTGCAG | 8850 fluorescence intensity (a.u.) |
| TGGTGTTGTCGGTGTGTGGGTGGTGATATACTTTTTTTTTCGGAGTCACCTAGTGCAG | 11600 fluorescence intensity (a.u.) |
| CGTCGACGACGTCTCGATCGATCGGTGGTGGTGGTGGTGGCGGAGTCACCTAGTGCAG | 8540 fluorescence intensity (a.u.) |
